# TRHR ag: qHTS for Small Molecule Agonists and Allosteric Enhancers of Human TRH Receptor: Primary Screen for Agonists; TRHR cells, calcium flux fluo-8, FDSS agonist mode; activation, % at 2 µM; actives 0.18% (n = 360,000); further: 0% is about no effect
#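 Fluo-8-loaded TRHR cells; 10 s baseline, compound added, kinetic Ca2+ fluorescence read 1/s, agonist mode.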
# TRHR enhancer: qHTS for Small Molecule Agonists and Allosteric Enhancers of Human TRH Receptor: Primary Screen for Enhancers; TRHR cells, fluo-8 calcium fluorescence, EC20 TRH enhancement; AID 493056, 2011; enhancement, % at 2 µM; Thyrotropin-releasing hormone receptor (Homo sapiens), P34981; actives 0.66% (n = 360,000); in the data active means enhancement above about 30%; further: 0% is about no effect
#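 TRHR-expressing cells loaded with fluo-8 calcium dye were read kinetically (ex 480/em 530) during compound addition, then stimulated with an EC20 of TRH (10 nM final). Enhancement of the Gq-mediated intracellular calcium response was scored.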
# D1 antagonist: Antagonist of Human D 1 Dopamine Receptor: qHTS; HEK293 TREx D1 cells, calcium flux, dopamine EC80; active compounds read low; activity change, negative = inhibition, % at 10 µM; actives 3.2% (n = 360,000); AID 504652, 2011; in the data active means activity change below about -30%; further: on the % scale 0 is the no-effect control and ±100 the full control effect
# Target sequence (P21728 whole entry, looked up): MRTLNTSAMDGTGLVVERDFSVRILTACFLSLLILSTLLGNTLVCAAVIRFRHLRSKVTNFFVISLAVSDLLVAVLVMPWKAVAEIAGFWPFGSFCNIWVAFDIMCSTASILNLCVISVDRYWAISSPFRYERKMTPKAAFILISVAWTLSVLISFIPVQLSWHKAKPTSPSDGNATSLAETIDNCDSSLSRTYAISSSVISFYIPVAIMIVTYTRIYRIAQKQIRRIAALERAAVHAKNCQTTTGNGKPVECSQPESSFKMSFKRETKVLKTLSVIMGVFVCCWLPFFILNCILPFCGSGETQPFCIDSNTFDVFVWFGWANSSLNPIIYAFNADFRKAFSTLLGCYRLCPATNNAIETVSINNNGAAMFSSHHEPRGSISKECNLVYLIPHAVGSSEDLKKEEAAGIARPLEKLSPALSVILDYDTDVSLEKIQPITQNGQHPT
#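 Tetracycline-induced HEK293 Trex D1 cells, force-coupled to calcium, dye-loaded; compounds added and read 180 s, then EC80 dopamine added and calcium flux tracked kinetically another 180 s.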
# D1 PAM: Potentiators of Human D1 Dopamine Receptor: qHTS; D(1A) dopamine receptor (Homo sapiens), P21728; HEK293 TREx D1 cells, calcium flux, dopamine EC20 potentiation; potentiation, % at 10 µM; actives 0.036% (n = 360,000); in the data active means potentiation above about 30%; further: 0% is about no effect
# D1 ag: Allosteric Agonists of the Human D1 Dopamine Receptor: qHTS; D(1A) dopamine receptor (Homo sapiens), P21728; HEK293 T-REx D1 cells, calcium flux, agonist mode; activation, % at 2 µM; actives 1% (n = 360,000); AID 504660, 2011; further: 0% is about no effect
#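 Agonism was scored from calcium flux recorded over 180 s (1 read/s) after pintool compound addition, following a 10-cycle baseline. Cells were inducible force-coupled HEK293 TREx D1, plated overnight at 30 C and loaded with no-wash calcium dye.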
# Numbers without * were called inactive; ! = not confirmed by another sample. Only some compounds are listed: those with a hit (about 4.7% of all), similar ones and a draw of the others. Unless noted, no stated cut-off is given here; in the data, active means activation above about 30%; inactive means the rest.
SMILES,TRHR ag,TRHR enhancer,D1 antagonist,D1 PAM,D1 ag
CC1(C)CC(=O)c2cc(OCC(=O)NCCCN3CCN(c4ccccc4F)CC3)ccc2O1,-1,4,-81*,-13,-2
Cc1ccc(NC(=O)CN2C(=O)COc3ccc(S(=O)(=O)N4CCCCCC4)cc32)c(C)c1,0,0,-1,-2,3
c1ccc(-c2nc(N3CCCCCC3)c3ccccc3n2)nc1,0,-4,4,3,-2
CC(C)OC(=O)CN1C(=O)S/C(=C/c2ccc(N3CCCCC3)o2)C1=O,27,3,2,-7,61*
Cc1ccc(C)c(OCCSc2nc3ccccc3n2CC(=O)N2CCOCC2)c1,1,-3,5,-2,-2
Cc1cc(-c2nn3c(-c4ccccc4)nnc3s2)c2ccccc2n1,0,-2,-33*,-6,-1
O=C(CCCn1c(=O)c2cccn2c2cccnc21)Nc1ccccc1Br,-1,-1,1,-1,2
CCOc1ccc(C(=O)c2cn(CC(=O)Nc3ccc(F)cc3)c3cc4c(cc3c2=O)OCCO4)cc1,-1,-2,-9,1,7
COc1ccc(N2CCN(CCCNC(=O)Nc3ccccc3)CC2)cc1,0,2,12,-3,5
Cc1cc(C)n(-c2nc(SCCN(C)C)c3c4c(sc3n2)CCCC4)n1,0,38*,3,3,11
O=C(Nc1nccs1)C1CC=CCC1 (stereo not drawn),1,-7,-19,5,4
CCOc1ccc(NC(=O)CN2C(=O)NC(C)(c3ccc(OC(F)F)cc3)C2=O)cc1 (stereo not drawn),9,-4,-43*,-15,38*
Cc1cc(C)cc(C(=O)N(CCc2ccccc2)C2CC3CCC(C2)N3C)c1 (stereo not drawn),0,1,-31*,-1,9
Cc1cc(C)cc(NC(=O)CCN2C(=O)c3ccccc3Sc3ncccc32)c1,0,-4,3,-4,4
CCCCN1C(=O)C(O)(CC(=O)c2ccc(C(C)(C)C)cc2)c2ccccc21 (stereo not drawn),-1,2,-49*,-5,28
COc1ccc(C2=NN(C(=O)CSc3nnc(C)c(=O)n3N)C(c3ccco3)C2)cc1 (stereo not drawn),-1,4,-80*,-5,2
COCCCNCCCCOc1ccc(OCc2ccccc2)cc1,2,1,-18,-4,35*
CCCN1C(=O)C(Cc2nc3ccccc3c(=O)n2CC)c2ccccc21 (stereo not drawn),0,-4,11,3,1
CCCn1nnnc1SCC(=O)NC1CCCC1,0,1,4,3,2
CC(C)(C)c1ccc(O)c(N=Cc2cc(Br)ccc2O)c1,3,2,13,1,11
O=C(O)CCCN1C(=O)C(=O)/C(=C(/O)c2ccccc2)C1/C=C/c1ccccc1 (stereo not drawn),0,20,-31*,-4,3
Cc1ccc(CNC(=O)C(NS(=O)(=O)c2ccc3nc(C)sc3c2)C(C)C)cc1 (stereo not drawn),0,4,2,-2,3
CCCSCCCNC(=O)CN1C(=O)COc2ccc(S(=O)(=O)N3CCCC3)cc21,0,6,-38*!,3,2
Cc1ccc(-c2nnc(NC(=O)c3ccco3)s2)cc1,3,1,20,-4,7
Cc1ccc(Cl)c(OCCN2CCc3ccccc3C2)c1,0,-4,-40*,-22,0
CCC(C)NCC(O)COCc1ccc(Cl)cc1 (stereo not drawn),-1,4,6,-1,36*
COC(=O)c1ccc(CN(c2ccccn2)S(=O)(=O)c2ccccc2)cc1,-2,-2,-36*,-9,5
